# “And” between values parts separate entries of the source, which are not always exact repeats. Identical values can stand only once. Results filed as inconclusive are left out. A call without a number means that no potency is given here. Values without a mark were called inactive. The source made the active and inactive calls. Unless noted, calls follow the shape of the dose curve; as a rule, active = well fitted curve in the direction sought with a large enough effect; inconclusive = small, poorly fitted or top-dose-only effect, or another doubt; inactive = no such curve, though single readings can be large; an effect the other way counts as inactive or inconclusive.
# Tests used:
# [1] = molecular target: Voltage-gated inwardly rectifying potassium channel KCNH2 (Homo sapiens) (UniProt Q12809); assay: qHTS Assay for Small Molecule Inhibitors of the Human hERG Channel Activity (AID 588834);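 also: lower thallium flux fluorescence means stronger hERG block; nearly all actives have a fitted effect of over 50% in size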; also: potency is read from the fitted curve at half-maximal effect
# Chain of Voltage-gated inwardly rectifying potassium channel KCNH2 (Homo sapiens) (Q12809 whole entry, looked up): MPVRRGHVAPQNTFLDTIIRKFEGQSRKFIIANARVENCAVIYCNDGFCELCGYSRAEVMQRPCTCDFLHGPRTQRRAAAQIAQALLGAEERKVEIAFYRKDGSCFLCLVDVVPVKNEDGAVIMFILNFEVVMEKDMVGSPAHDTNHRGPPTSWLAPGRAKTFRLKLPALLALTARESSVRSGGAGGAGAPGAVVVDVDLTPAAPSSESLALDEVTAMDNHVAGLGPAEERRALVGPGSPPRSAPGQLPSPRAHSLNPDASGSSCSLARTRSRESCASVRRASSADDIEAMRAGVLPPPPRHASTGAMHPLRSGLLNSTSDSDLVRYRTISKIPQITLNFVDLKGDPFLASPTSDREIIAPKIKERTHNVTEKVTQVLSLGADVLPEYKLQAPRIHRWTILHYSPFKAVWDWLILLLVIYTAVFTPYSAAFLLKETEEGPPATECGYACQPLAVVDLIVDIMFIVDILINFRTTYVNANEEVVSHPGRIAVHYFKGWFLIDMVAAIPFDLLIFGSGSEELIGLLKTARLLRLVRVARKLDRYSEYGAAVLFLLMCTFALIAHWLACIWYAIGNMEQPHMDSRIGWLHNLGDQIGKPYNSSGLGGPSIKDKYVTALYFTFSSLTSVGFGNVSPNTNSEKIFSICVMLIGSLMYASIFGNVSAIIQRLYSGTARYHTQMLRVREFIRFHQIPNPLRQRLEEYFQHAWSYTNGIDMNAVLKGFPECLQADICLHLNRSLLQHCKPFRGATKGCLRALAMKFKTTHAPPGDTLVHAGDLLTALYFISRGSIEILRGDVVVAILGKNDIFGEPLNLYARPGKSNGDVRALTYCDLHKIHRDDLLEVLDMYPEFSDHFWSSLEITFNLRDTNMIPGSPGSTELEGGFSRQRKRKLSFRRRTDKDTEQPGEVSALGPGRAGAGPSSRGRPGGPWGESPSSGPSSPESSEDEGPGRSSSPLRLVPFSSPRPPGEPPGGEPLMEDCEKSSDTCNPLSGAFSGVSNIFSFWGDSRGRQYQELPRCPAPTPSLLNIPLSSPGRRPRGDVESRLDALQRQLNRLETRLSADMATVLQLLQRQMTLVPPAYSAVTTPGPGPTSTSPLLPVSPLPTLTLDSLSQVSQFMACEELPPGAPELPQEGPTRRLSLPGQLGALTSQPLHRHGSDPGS
# Method in brief: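 Blockade is seen as reduced FluxOR thallium-flux fluorescence in U2OS cells expressing hERG from a BacMam construct, in Opti-MEM with 2% FCS. Concentration-response data fitted to the Hill equation for AC50.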
# [2] = molecular target: Luciferin 4-monooxygenase (Photinus pyralis) (UniProt P08659); assay: Biochemical firefly luciferase enzyme assay for NPC (AID 624030);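 also: purified P. pyralis luciferase at 10 nM with luciferin and ATP substrate; series mostly up to about 59 µM; nearly all actives have a fitted effect of over 70% in size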
# Chain of Luciferin 4-monooxygenase (Photinus pyralis) (P08659 whole entry, looked up): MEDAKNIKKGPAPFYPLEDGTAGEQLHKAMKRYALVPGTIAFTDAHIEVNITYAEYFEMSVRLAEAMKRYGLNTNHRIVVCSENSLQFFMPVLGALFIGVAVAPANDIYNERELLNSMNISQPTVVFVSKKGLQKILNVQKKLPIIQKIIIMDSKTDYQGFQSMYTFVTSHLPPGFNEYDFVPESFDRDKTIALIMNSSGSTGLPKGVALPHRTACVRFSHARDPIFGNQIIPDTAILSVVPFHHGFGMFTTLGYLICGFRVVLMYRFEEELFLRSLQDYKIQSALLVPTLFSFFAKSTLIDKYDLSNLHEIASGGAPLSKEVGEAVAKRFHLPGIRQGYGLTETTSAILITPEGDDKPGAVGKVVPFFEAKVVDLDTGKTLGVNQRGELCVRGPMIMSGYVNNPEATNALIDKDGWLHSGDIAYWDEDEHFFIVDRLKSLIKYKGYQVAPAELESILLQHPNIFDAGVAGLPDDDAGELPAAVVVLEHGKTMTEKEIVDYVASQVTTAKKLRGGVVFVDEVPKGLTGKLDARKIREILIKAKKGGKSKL
# Method in brief: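 Purified P. pyralis luciferase at 10 nM in 50 mM Tris Acetate (final), luminescence read within 5 minutes of enzyme addition to compounds. Activity normalised to PTC124 versus DMSO; concentration-response curves classed by r2, magnitude and activity.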
# [3] = S16 Schwann cell viability assay (CellTiter-Glo assay) (AID 624031);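 also: cellular ATP luminescence as a viability measure; series mostly up to about 58 µM; nearly all actives have a fitted effect of over 70% in size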
# Method in brief: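 Untransfected S16 rat Schwann cells; compound 24 h, 37 °C/5% CO2; CellTiter-Glo ATP luminescence. % activity vs no-cell wells and DMSO controls (0%); concentration-effect curves classed by r2, response magnitude, activity.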
# [4] = S16 Schwann cell PMP22 intronic element firefly luciferase assay (AID 624032); also: nearly all actives have a fitted effect of over 30% in size; also: potency is read from the fitted curve at half-maximal effect
# Method in brief: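 Rat S16 Schwann cells stably carrying firefly luciferase driven by a PMP22 intronic element, in 10% FBS, treated 24 h at 37 C. ONE-Glo luminescence normalized to PTC124 control and DMSO (0%); curves classed by r2, magnitude and activity.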
# [5] = S16 Schwann cell PMP22 intronic element beta-lactamase assay (AID 624044; calls by dose curve; also: nearly all actives have a fitted effect of over 15% in size)
# Method in brief: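 Rat S16 Schwann cells with beta-Lac driven by a PMP22 intronic element, compound-treated 24 h at 37 °C. LiveBLAzer FRET B/G read: 460 nm normalized to potassium clavulanate vs DMSO; 535 nm FRET as viability; concentration-effect curves classified.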
# [6] = molecular target: Glutaminase kidney isoform, mitochondrial (Homo sapiens) (UniProt O94925); assay: qHTS for Inhibitors of Glutaminase (GLS): LOPAC Validation (AID 624146);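 also: glutamate product detected by oxidase and peroxidase coupled Amplex red fluorescence gain; series mostly up to about 46 µM; nearly all actives have a fitted effect of over 60% in size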
# Chain of Glutaminase kidney isoform, mitochondrial (Homo sapiens) (O94925 whole entry, looked up, canonical isoform): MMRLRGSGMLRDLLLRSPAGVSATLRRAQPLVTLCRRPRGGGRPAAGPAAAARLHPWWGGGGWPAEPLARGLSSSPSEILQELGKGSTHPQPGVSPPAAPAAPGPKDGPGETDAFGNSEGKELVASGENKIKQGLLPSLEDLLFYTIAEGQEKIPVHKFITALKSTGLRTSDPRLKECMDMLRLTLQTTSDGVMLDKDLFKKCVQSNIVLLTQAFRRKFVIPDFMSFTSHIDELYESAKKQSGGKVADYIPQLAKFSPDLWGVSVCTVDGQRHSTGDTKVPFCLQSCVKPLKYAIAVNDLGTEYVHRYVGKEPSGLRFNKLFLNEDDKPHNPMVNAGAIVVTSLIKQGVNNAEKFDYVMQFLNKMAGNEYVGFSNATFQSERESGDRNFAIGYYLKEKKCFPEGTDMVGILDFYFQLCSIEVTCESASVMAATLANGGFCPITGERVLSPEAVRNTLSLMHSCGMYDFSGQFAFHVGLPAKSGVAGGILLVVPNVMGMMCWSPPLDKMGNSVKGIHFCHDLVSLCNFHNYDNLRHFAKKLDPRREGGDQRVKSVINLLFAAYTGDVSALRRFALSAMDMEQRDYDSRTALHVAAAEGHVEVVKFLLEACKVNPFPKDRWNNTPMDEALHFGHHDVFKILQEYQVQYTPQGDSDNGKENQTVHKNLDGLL
# Method in brief: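 Two-point fluorescence kinetic (t0, 30 min RT) for hKGA; glutamate detected via glutamate oxidase–HRP–Amplex Red. Substrate: 1 mM L-glutamine solution; buffer 45 mM KH2PO4, pH 8.2.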
# [7] = qHTS of Trypanosoma Brucei Inhibitors: LOPAC Validation (AID 624147)
# Method in brief: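 Luminescence from Kinase-Glo Plus, added after a 45-minute room-temperature reaction, served as the end-point read-out. The enzyme and substrate were preincubated with compound before ADP (130 uM final) initiated turnover. Concentration-effect curves came from normalized qHTS data.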
# [8] = molecular target: Glucagon-like peptide 1 receptor (Homo sapiens) (UniProt P43220); assay: qHTS of GLP-1 Receptor Agonists: LOPAC Validation (AID 624148);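 also: higher luminescence signal means agonism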
# Chain of Glucagon-like peptide 1 receptor (Homo sapiens) (P43220 whole entry, looked up): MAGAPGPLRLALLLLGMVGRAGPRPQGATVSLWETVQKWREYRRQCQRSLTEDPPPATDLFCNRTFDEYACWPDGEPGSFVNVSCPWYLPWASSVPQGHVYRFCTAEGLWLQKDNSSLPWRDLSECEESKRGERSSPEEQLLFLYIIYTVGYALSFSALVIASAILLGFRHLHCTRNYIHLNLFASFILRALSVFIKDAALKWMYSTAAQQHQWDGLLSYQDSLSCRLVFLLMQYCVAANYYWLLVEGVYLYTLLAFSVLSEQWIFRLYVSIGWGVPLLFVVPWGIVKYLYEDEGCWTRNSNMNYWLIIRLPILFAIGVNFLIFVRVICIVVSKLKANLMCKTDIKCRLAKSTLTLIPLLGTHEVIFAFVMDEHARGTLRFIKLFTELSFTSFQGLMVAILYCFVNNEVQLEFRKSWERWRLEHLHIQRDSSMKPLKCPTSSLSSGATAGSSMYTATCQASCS
# Method in brief: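 HEK293 cells stably co-expressing GLP-1R and a cAMP-responsive luciferase reporter, plated 12 hours before compound, then incubated 4-6 hr at 37 deg C. Luminescence read 12 min after detection reagent.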
# [9] = HTS Assay for Allosteric Antagonists of the Human D2 Dopamine Receptor: Hit Validation in HTRF (AID 624455);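 also: stable D1 dopamine receptor cell line scored for blocking the D1 response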
# Method in brief: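 Hit validation in cells stably expressing the D1 dopamine receptor, run in HTRF format. Compounds were tested for their ability to inhibit the D1-mediated response.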
# [10] = qHTS assay for small molecule agonists of the antioxidant response element (ARE) signaling pathway (AID 651741; active = well fitted activation curve with a large enough effect in the signal ratio; the % refers to the signal ratio; also: potency is read from the fitted curve at half-maximal effect)
# Method in brief: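 CellSensor ARE-bla HepG2 cells (2,000/well) carrying ARE-driven beta-lactamase, exposed 16 h at 37 C. LiveBLAzer B/G FRET substrate added for 2 h at room temperature; fluorescence intensity read.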
# [11] = qHTS assay for small molecule activators of the p53 signaling pathway (AID 651743; active = well fitted activation curve with a large enough effect in the signal ratio, not every such curve was filed as active; the % refers to the signal ratio; also: series mostly up to about 92 µM); conditions: HCT-116 p53RE-bla, beta-lactamase FRET ratio, 16 h; stronger effect = higher value
# Method in brief: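 p53RE-bla HCT-116 cells carrying a beta-lactamase reporter under p53 response elements were exposed to compounds for 16 hours at 37 C. Reporter activity read as fluorescence after 2 hours at room temperature with LiveBLAzer B/G FRET substrate.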
# [12] = qHTS assay for small molecule activators of the nuclear factor-kappa B (NF-kB) signaling pathway (AID 651749; active = well fitted activation curve with a large enough effect in the signal ratio; the % refers to the signal ratio; also: series mostly up to about 77 µM); conditions: NF-kB-bla ME-180 cells, beta-lactamase FRET ratio, 16 h; activation: stronger effect = higher value
# Method in brief: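 NF-kB-bla ME-180 cells carrying a beta-lactamase reporter under an NF-kB response element, 2,000 cells/well, exposed to compound for 16 hr at 37C; FRET-based beta-lactamase fluorescence read-out of pathway activation.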
smiles,measurement,setting,value
O=c1cc[nH]c(=S)[nH]1,Potency,[1],inactive
same,Potency,[2],inactive
same,Potency,[3],inactive
same,Potency,[4],inactive
CC(=O)NC(Cc1ccccc1)C(=O)O (centres undefined),Potency,[1],inactive
same,Potency,[2],inactive
same,Potency,[3],inactive
same,Potency,[4],inactive
same,Potency,[5],inactive
Cn1cc[nH]c1=S,Potency,[1],inactive
same,Potency,[2],inactive
same,Potency,[3],inactive
same,Potency,[4],inactive
same,Potency,[5],inactive
CC1(C)CO[C@@H](CC(=O)O)CN1,Potency,[1],inactive
same,Potency,[2],inactive
same,Potency,[3],inactive
same,Potency,[4],inactive
COc1cc2[nH]c(=O)[nH]c(=O)c2cc1OC,Potency,[1],inactive
same,Potency,[2],inactive
same,Potency,[3],inactive
same,Potency,[4],inactive
N[C@@H](CSCCCO)C(=O)O,Potency,[1],inactive
same,Potency,[2],inactive
same,Potency,[3],inactive
same,Potency,[4],inactive
CCCOC(=O)c1ccccc1,Potency,[1],inactive
same,Potency,[2],inactive
same,Potency,[3],inactive
same,Potency,[4],inactive
CCCCOc1cc(C(=O)OCCN(CC)CC)ccc1N,Potency,[1],4.47 µM (active)
same,Potency,[2],inactive
same,Potency,[3],inactive
same,Potency,[4],inactive
same,Potency,[5],inactive
C=Cc1c(C)c2cc3[nH]c(cc4nc(cc5nc(cc1[nH]2)C(C)=C5CCC(=O)O)C(CCC(=O)O)=C4C)c(C)c3C=C,Potency,[1],inactive
same,Potency,[2],inactive
same,Potency,[3],inactive
same,Potency,[4],12.8 µM (active)
same,Potency,[5],inactive
same,Potency,[6],inactive
same,outcome,[7],inactive
same,outcome,[8],inactive
same,outcome,[9],inactive
CCCCc1ncc(/C=C(\Cc2cccs2)C(=O)O)n1Cc1ccc(C(=O)O)cc1,Potency,[1],inactive
same,Potency,[2],inactive
same,Potency,[3],inactive
same,Potency,[4],inactive
CC[C@@]1(c2ccccc2)NC(=O)N(C)C1=O,Potency,[1],inactive
same,Potency,[2],inactive
same,Potency,[3],inactive
same,Potency,[4],inactive
same,Potency,[5],inactive
O=C(O)CN1C(=O)c2cccc3cccc(c23)C1=O,Potency,[1],inactive
same,Potency,[2],inactive
same,Potency,[3],inactive
same,Potency,[4],inactive
O=C(O)CC(O)C(=O)O (centres undefined),Potency,[1],inactive
same,Potency,[2],inactive
same,Potency,[3],inactive
same,Potency,[4],inactive
same,Potency,[5],inactive
O=C1OC(OC(=O)c2cccnc2Nc2cccc(C(F)(F)F)c2)c2ccccc21 (centres undefined),Potency,[1],inactive
same,Potency,[2],inactive
same,Potency,[3],inactive
same,Potency,[4],7.21 µM (active)
O=C(O)c1ccccn1,Potency,[1],inactive
same,Potency,[2],inactive
same,Potency,[3],inactive
same,Potency,[4],inactive
same,Potency,[5],inactive
O=C(O)COc1nn(Cc2ccccc2)c2ccccc12,Potency,[1],inactive
same,Potency,[2],inactive
same,Potency,[3],inactive
same,Potency,[4],inactive
CCCCCCCCCCCCCCCC(=O)NCCO,Potency,[1],inactive
same,Potency,[2],inactive
same,Potency,[3],inactive
same,Potency,[4],inactive
same,Potency,[5],inactive
same,Potency,[6],inactive
same,outcome,[7],inactive
same,outcome,[8],inactive
same,outcome,[9],inactive
O=C(CCCN1CCN(c2ccccn2)CC1)c1ccc(F)cc1,Potency,[1],5.01 µM (active)
same,Potency,[2],inactive
same,Potency,[3],inactive
same,Potency,[4],inactive
CCn1cc(C(=O)O)c(=O)c2cnc(N3CCNCC3)nc21,Potency,[1],inactive
same,Potency,[2],inactive
same,Potency,[3],inactive
same,Potency,[4],7.75 µM (active)
CCC(=O)Nc1ccc(O)cc1,Potency,[1],inactive
same,Potency,[2],inactive
same,Potency,[3],inactive
same,Potency,[4],inactive
OCC(O)CN1CCN(c2ccccc2)CC1 (centres undefined),Potency,[1],inactive
same,Potency,[2],inactive
same,Potency,[3],inactive
same,Potency,[4],inactive
same,Potency,[5],inactive
CC(=O)Nc1ccc(/C=N/NC(N)=S)cc1,Potency,[1],inactive
same,Potency,[2],inactive
same,Potency,[3],inactive
same,Potency,[4],inactive
Nc1nc2c(ncn2CCC(CO)CO)c(=O)[nH]1,Potency,[1],inactive
same,Potency,[2],inactive
same,Potency,[3],inactive
same,Potency,[4],inactive
NCC(=O)CCC(=O)O,Potency,[1],inactive
same,Potency,[2],inactive
same,Potency,[3],inactive
same,Potency,[4],inactive
NC(=O)N/N=C/c1ccc([N+](=O)[O-])o1,Potency,[1],inactive
same,Potency,[2],inactive
same,Potency,[3],inactive
same,Potency,[4],10.2 µM (active)
same,Potency,[5],inactive
same,Potency,[10],17.2 µM (active) and 21.1 µM (active)
same,activation,[11],-0.844% and -0.297%
same,activation,[12],-2.02% and 0.212%
Cc1ncc(COP(=O)(O)O)c(C=O)c1O,Potency,[1],inactive
same,Potency,[2],inactive
same,Potency,[3],inactive
same,Potency,[4],inactive
CCN(CC)CCNC(=O)c1cc(Cl)c(N)cc1OC,Potency,[1],inactive
same,Potency,[2],inactive
same,Potency,[3],inactive
same,Potency,[4],inactive
same,Potency,[5],inactive
same,Potency,[6],inactive
same,outcome,[7],inactive
same,outcome,[8],inactive
same,outcome,[9],inactive
NC(=O)NC(=O)Cc1ccccc1,Potency,[1],inactive
same,Potency,[2],inactive
same,Potency,[3],inactive
same,Potency,[4],inactive
CC(C)(C)NCC(O)COc1ccc(NC(=O)NC2CCCCC2)cc1 (centres undefined),Potency,[1],inactive
same,Potency,[2],inactive
same,Potency,[3],inactive
same,Potency,[4],inactive
O=C1NC(=O)[C@@]2(CCOc3ccc(F)cc32)N1,Potency,[1],inactive
same,Potency,[2],inactive
same,Potency,[3],inactive
same,Potency,[4],inactive
Nc1ccc(S(=O)(=O)NC(=O)c2ccccc2)cc1,Potency,[1],inactive
same,Potency,[2],inactive
same,Potency,[3],inactive
same,Potency,[4],inactive
NC(CSCC(=O)O)C(=O)O (centres undefined),Potency,[1],inactive
same,Potency,[2],inactive
same,Potency,[3],inactive
same,Potency,[4],inactive
CC(=O)c1ccc2c(c1)N(CCCN(C)C)c1ccccc1S2,Potency,[1],4.47 µM (active)
same,Potency,[2],inactive
same,Potency,[3],inactive
same,Potency,[4],inactive
COc1ccc(S(=O)(=O)Nc2nnc(CC(C)C)s2)cc1,Potency,[1],inactive
same,Potency,[2],inactive
same,Potency,[3],inactive
same,Potency,[4],inactive
CC(=O)CCC(=O)O,Potency,[1],inactive
same,Potency,[2],inactive
same,Potency,[3],inactive
same,Potency,[4],inactive
COc1cc(C(=O)N2CCOCC2)cc(OC)c1OC,Potency,[1],inactive
same,Potency,[2],inactive
same,Potency,[3],inactive
same,Potency,[4],inactive
NS(=O)(=O)c1cc2c(cc1Cl)NC(CSCc1ccccc1)=NS2(=O)=O,Potency,[1],inactive
same,Potency,[2],inactive
same,Potency,[3],inactive
same,Potency,[4],inactive

# Source: PubChem BioAssay (NCATS)
